Compound activity deposited in PubChem by National Center for Advancing Translational Sciences (NCATS).
Pol kappa inh: blocks human DNA polymerase kappa activity | 400,000 tested, 0.53% active | purified Pol kappa, fluorescent DNA synthesis assay, 10 min | Q9UBT6 | Potency, µM (doses to about 107 µM), inactives show at the top dose activity, negative = inhibition, usual class: inhibitors; also: % is scaled to controls: 0 for no effect and ±100 for the full control effect
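Pol kappa 10 nM + cpd, 15 min RT; start w/ substrate 50 nM final; fluorescence kinetic read, 0 and 10 min. Neg ctrl: buffer, no enzyme.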
POLH inh: blocks human DNA polymerase eta activity. Q9Y253. recombinant Pol eta, fluorescent DNA replication assay. Potency, µM (titrated, usually from 114 µM), for the others: top-dose activity change, negative = inhibition, most hits filed as inhibitors. 390,000 tested, 1.2% active. AID 588591; also: % is scaled to controls: 0 for no effect and ±100 for the full control effect
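Pol eta at 10 nM preincubated with compounds 15 min at room temperature; reaction started with fluorescent substrate (50 nM final) and read kinetically at 0 and 10 min.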
WRN helicase inh: blocks human WRN helicase | Q14191 | WRN helicase unwinding, fluorescent forked duplex, kinetic | Potency, µM (highest dose often 114 µM), without a hit: at the highest dose activity change, negative = inhibition, most hits filed as inhibitors | 360,000 tested, 0.46% active | AID 651768; also: % is scaled to controls: 0 for no effect and ±100 for the full control effect; nearly all actives have a fitted effect of over 55% in size
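Enzyme (20 nM final) and test compound sit together 15 min at room temperature before substrate addition. Substrate is a single-forked duplex oligonucleotide (100 nM) labelled with fluorophore and quencher, with 2 mM ATP; helicase unwinding raises red fluorescence, read kinetically.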
POLB inh: inhibitors of human DNA polymerase beta | Pol beta primer extension/strand displacement, fluorescence kinetic | Potency, µM (top dose mostly 114 µM), for inactives: at the highest dose activity change, negative = inhibition, usual class: inhibitors | 340,000 tested, 1.3% active | AID 485314; also: % is scaled to controls: 0 for no effect and ±100 for the full control effect
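Pol beta (10 nM) and compounds were preincubated 15 min at room temperature, then 50 nM substrate (final) started primer extension/strand displacement. Reads were taken at 0 and 10 min; concentration-response data were fitted to a four-parameter Hill equation.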
Pol iota inh: DNA polymerase iota (human) inhibition | Q9UNA4 | Pol iota fluorescent replication assay, 10 min | Potency, µM (top dose mostly 115 µM), without a hit: at the top dose activity, negative = inhibition, actives largely listed as inhibitors | 390,000 tested, 1% active | AID 588590
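Fluorescent replication assay read twice, at 0 min and 10 min after adding 50 nM (final) substrate. Enzyme (10 nM) and compounds were first incubated 15 min at room temperature; enzyme-free buffer wells were negative controls.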
FEN1 inh: inhibitors of human flap endonuclease 1; 390,000 tested, 0.35% active; Potency, µM (highest dose often 114 µM), for inactives: at the highest dose activity change, negative = inhibition, most hits filed as inhibitors; Recombinant FEN1 flap cleavage, fluorescence, 15 min; AID 588795; P39748; also: % is scaled to controls: 0 for no effect and ±100 for the full control effect; nearly all actives have a fitted effect of over 65% in size
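Enzyme 10 nM, 15 min RT preincubation with compound; start with substrate 50 nM final; reads at 0 and 15 min; qHTS titration, four-parameter Hill fit.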
Active calls of the source: *; [ ] = another dose, or the depositor's remark. This is a sample that favours compounds with a hit; in the whole collection about 2.4% have one here. Calls follow the shape of the dose curve; as a rule, active = well fitted curve in the direction sought with a large enough effect; inconclusive = small, poorly fitted or top-dose-only effect, or another doubt; inactive = no such curve, though single readings can be large; an effect the other way counts as inactive or inconclusive. Potency is read from the fitted curve at half-maximal effect.

N.N.O=C(O)C1(C(=O)O)CCC1.[Pt] was read as Pol kappa inh 22µM*, POLH inh -3%[57.1 µM], POLB inh 8%[57.1 µM] and Pol iota inh -7%[58.9 µM].
COc1ccc(SCC(CC(C)C)N2CCN(C)CCC2=O)cc1 (configuration not stated) was read as Pol kappa inh -17%, Pol iota inh 5% and FEN1 inh -7%.
For COc1ccc(N2CCN(C(=O)c3nc(-c4ccc(Cl)cc4)n4c3CCCCC4)CC2)cc1 the results were Pol kappa inh -8%, POLH inh -26%, POLB inh -20%, Pol iota inh 17% and FEN1 inh 6%.
`O=Cc1cc(N=Nc2cccc(C(=O)O)c2)ccc1O` gave Pol kappa inh inconclusive, POLH inh inconclusive, WRN helicase inh -10%[11.6 µM], POLB inh 35µM*, Pol iota inh inconclusive and FEN1 inh -14%.
For O=C(Nc1ccc(Cl)c([N+](=O)[O-])c1)c1ccc2c(c1)OCCO2 the results were Pol kappa inh -4%, POLH inh -21%, WRN helicase inh -3%, POLB inh 15%, Pol iota inh 129% and FEN1 inh 4%.
Cc1ccc(NC(=O)CSC(N)=O)cc1Cl was read as Pol kappa inh -3%, POLH inh 8%, WRN helicase inh -6%, POLB inh 22%, Pol iota inh 13µM* and FEN1 inh 1%.
Screening O=C(c1cc(F)cc(F)c1)N1CCC(c2nc(-c3ccc(S(=O)(=O)N4CCCC4)cc3)no2)CC1 returned Pol kappa inh -7%, POLH inh -14%, POLB inh 35%, Pol iota inh 4% and FEN1 inh -8%.
`[S-]c1nnc(-c2ccc(Br)cc2)n1-c1ccccc1.[Zn+2]` gave Pol kappa inh -1%, POLH inh 6%, WRN helicase inh 3%, POLB inh 0%, Pol iota inh 2.8µM* and FEN1 inh 1%.
For COc1ccccc1CNC(=O)C(=O)NCCC1CCCCN1S(=O)(=O)c1cccs1 (configuration not stated) the results were Pol kappa inh 89µM*, POLH inh 0%, WRN helicase inh 0%[11.6 µM], Pol iota inh 40% and FEN1 inh -1%.
Screening CCOc1ccccc1-c1noc(CSc2nnc(-c3ccncc3)n2-c2ccc(F)cc2)n1 returned Pol kappa inh 7%, POLH inh -8%, POLB inh 22%, Pol iota inh -4% and FEN1 inh -6%.
`COc1ccc(-c2cn3c(n2)sc2cc(C(=O)NC(C)C45CC6CC(CC(C6)C4)C5)ccc23)cc1` (configuration not stated) gave Pol kappa inh -1%, POLH inh -11%, POLB inh 2%, Pol iota inh 20% and FEN1 inh 5%.
Cc1ccc(C(c2sc3nc(-c4ccco4)nn3c2O)N2CCN(Cc3ccccc3)CC2)cc1 (configuration not stated) was read as Pol kappa inh -4%[60.1 µM], POLH inh -17%, POLB inh 1%, Pol iota inh 18% and FEN1 inh 16%.
Screening COc1ccc2cc(C(=O)N/N=C/c3cc(OC)c(OC)c(OC)c3)[nH]c2c1 returned Pol kappa inh -53%, POLH inh inconclusive, WRN helicase inh -11%[11.6 µM], POLB inh 10µM*, Pol iota inh inconclusive and FEN1 inh inconclusive.
Screening COc1ccc(C2Nc3cccc4cccc(c34)N2)cc1Br returned Pol kappa inh -2%, POLH inh -13%, WRN helicase inh inconclusive, POLB inh -2%, Pol iota inh 62% and FEN1 inh -13%.
O=C(c1cc(C(F)(F)F)cc(C(F)(F)F)c1)N1CCC2(CC1)CN(c1ncccn1)C2 was read as Pol kappa inh -19%[60.1 µM].
For COc1cc(C(=S)N2CCCCC2)ccc1O the results were Pol kappa inh -3%[60.1 µM], POLH inh 4%, WRN helicase inh -8%[57.1 µM], POLB inh 7%, Pol iota inh 56µM* and FEN1 inh -8%.
`N#Cc1c(SCC(=O)Nc2ccccc2C(F)(F)F)sc2c(O)cc(=O)[nH]c12` gave Pol kappa inh inconclusive, POLH inh inconclusive, WRN helicase inh -3%[11.6 µM], POLB inh -16%, Pol iota inh 32µM* and FEN1 inh -20%.
`CN(c1ccc(C(=O)NCCSCc2ccco2)cc1)S(C)(=O)=O` gave Pol kappa inh -2%, POLH inh -14%, WRN helicase inh -13%, POLB inh 1µM*, Pol iota inh 7% and FEN1 inh -4%.
Screening CC1(C)C(=O)Nc2ccccc2N1C(=O)COc1ccc(S(=O)(=O)N2CCOCC2)cc1Cl returned Pol kappa inh -19%, POLH inh inconclusive, WRN helicase inh -31%[57.1 µM], POLB inh 25µM*, Pol iota inh inconclusive and FEN1 inh -7%.
Screening O=C(NCCc1nc2ccccc2n1CCOc1ccccc1)C1CCCCC1 returned Pol kappa inh -16%, Pol iota inh -4% and FEN1 inh 0%.
`O=C1CN(C(=O)COC(=O)c2ccco2)c2ccccc2N1` gave Pol kappa inh -7%, POLH inh -13%, WRN helicase inh -6%, Pol iota inh -6% and FEN1 inh 7%.
Screening O=C(NCc1ccco1)c1cccc2c1C(=O)c1ccc(N3CCC(Cc4ccccc4)CC3)cc1S2(=O)=O returned Pol kappa inh -29%, POLH inh -14%, WRN helicase inh -4%, Pol iota inh -4% and FEN1 inh -15%.
Screening Cc1ccc(-c2csc(NC(=O)c3ccc(Br)cc3)c2C(=O)O)cc1 returned Pol kappa inh 1%, POLH inh 50µM*, WRN helicase inh -18%, POLB inh 20%, Pol iota inh 24% and FEN1 inh 11%.
`O=C(CNC(=O)c1ccc(Br)cc1)N=Nc1c(O)[nH]c2ccc([N+](=O)[O-])cc12` gave Pol kappa inh -13%, POLH inh -17%, WRN helicase inh -24%, POLB inh inconclusive, Pol iota inh inconclusive and FEN1 inh 6%.
Cc1ccc(NC(=O)CCCN2C(=O)COc3ccc(C)cc32)c(Cl)c1 was read as Pol kappa inh -6%, POLB inh 1%, Pol iota inh -1% and FEN1 inh -12%.
`Cc1nc2ccccn2c1C(=O)N/N=C/c1ccc(CNC(=O)C(=O)Nc2ccccc2)o1` gave Pol kappa inh -20%, POLH inh inconclusive, WRN helicase inh -8%, POLB inh inconclusive, Pol iota inh 89µM* and FEN1 inh -6%.
`O=S(=O)(c1ccc2ccccc2c1)N1CCN(S(=O)(=O)c2c(F)cccc2F)CC1` gave Pol kappa inh 1%, POLH inh -14%, Pol iota inh 26% and FEN1 inh 4%.
